± gives the standard deviation of the averaged measurements.
Tests used:
Assay in all cases: growth (OD600 after 10 h); higher = more growth (less inhibition)
[1] = test system: E. coli TESEC Alr+ wild-type control; settings: compound 0.1 mM; raw OD600 reference: median of DMSO wells 0.241, cell-free background 0.041
Description: (§1)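 TESEC Mtb Alr E. coli, or the Alr+ wild-type control, in 384-well plates with Prestwick library compounds at 0.1 mM and 1% DMSO, across arabinose induction levels of 1E3 to 1E7 nM. Growth is read as OD600 after 10 h at 37 °C in triplicate biological replicates.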

[2] = test system: E. coli TESEC Mtb Alr; settings: compound 0.1 mM
Description: as §1

[3] = test system: E. coli TESEC Mtb Asd; settings: compound 0.1 mM
Description: (§2)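 TESEC E. coli strains in which the native enzyme is deleted and replaced by arabinose-inducible Mtb Asd, DapB, CysH or TrpD, each grown in its selective medium. Strains were screened against the Prestwick library at 0.1 mM and 1% DMSO in 384-well format at low and high arabinose induction. Growth is read as OD600 after 10 h in triplicate.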

[4] = test system: E. coli TESEC Mtb DapB; settings: compound 0.1 mM
Description: as §2

[5] = test system: E. coli TESEC Alr+ wild-type control; settings: compound 0.1 mM; raw OD600 reference: median of DMSO wells 0.49, cell-free background 0.052
Description: (§3)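 TESEC Mtb Alr E. coli (ΔaraC ΔtolC ΔentC Δalr ΔdadX, arabinose-inducible Mtb Alr) or the Alr+ wild-type control strain, grown in defined M9-fructose medium without D-alanine in 96-well plates with Prestwick library compounds at 0.1 mM and 1% DMSO. Low Alr induction is 0.1 µM arabinose and high induction is 10 mM arabinose.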

[6] = test system: E. coli TESEC Mtb Alr; settings: compound 0.1 mM; remark: listed apart in the source
Description: as §3

[7] = arabinose 1000 nM, raw OD600 reference: median of DMSO wells 0.294, cell-free background 0.041
[8] = arabinose 10000 nM, raw OD600 reference: median of DMSO wells 0.264, cell-free background 0.041
[9] = arabinose 100000 nM, raw OD600 reference: median of DMSO wells 0.201, cell-free background 0.041
[10] = arabinose 1000000 nM, raw OD600 reference: median of DMSO wells 0.193, cell-free background 0.041
[11] = arabinose 10000000 nM, raw OD600 reference: median of DMSO wells 0.146, cell-free background 0.041
[12] = arabinose induction (level): High, raw OD600 reference: median of DMSO wells 0.331, cell-free background 0.041
[13] = arabinose induction (level): Low, raw OD600 reference: median of DMSO wells 0.417, cell-free background 0.041
[14] = arabinose induction (level): High, raw OD600 reference: median of DMSO wells […], cell-free background 0.041
[15] = arabinose induction (level): Low, raw OD600 reference: median of DMSO wells 0.227, cell-free background 0.041
[16] = arabinose 100 nM, raw OD600 reference: median of DMSO wells 0.413, cell-free background 0.052
[17] = arabinose 10000000 nM, raw OD600 reference: median of DMSO wells […], cell-free background 0.052

Compound | growth [1] | growth [2, 7] | growth [2, 8] | growth [2, 9] | growth [2, 10] | growth [2, 11] | growth [3, 12] | growth [3, 13] | growth [4, 14] | growth [4, 15] | growth [5] | growth [6, 16] | growth [6, 17]
CNC[C@H](O)[C@@H](O)[C@H](O)[C@H](O)CO [Meglumine] | 0.237 ± 0.0045 | 0.306 ± 0.016 | 0.254 ± 0.0031 | 0.212 ± 0.025 | 0.188 ± 0.0027 | 0.136 ± 0.0042 | 0.325 ± 0.022 | 0.408 ± 0.066 | 0.199 ± 0.049 | 0.235 ± 0.017 | 0.548 ± 0.015 | 0.404 ± 0.019 | 0.356 ± 0.011
CCCCc1nc(Cl)c(CO)n1Cc1ccc(-c2ccccc2-c2nnn[nH]2)cc1 [Losartan] | 0.204 ± 0.0085 | 0.281 ± 0.015 | 0.258 ± 0.0039 | 0.209 ± 0.026 | 0.161 ± 0.0058 | 0.1297 ± 0.0011 | 0.23 ± 0.017 | 0.409 ± 0.0075 | 0.195 ± 0.015 | 0.228 ± 0.018 | 0.495 ± 0.071 | 0.4187 ± 0.0032 | 0.279 ± 0.0092
COc1ccccc1OCC(O)CO (centres undefined) [Guaifenesin] | 0.238 ± 0.0069 | 0.306 ± 0.021 | 0.274 ± 0.0056 | 0.191 ± 0.0043 | 0.19 ± 0.0056 | 0.141 ± 0.0035 | 0.427 ± 0.031 | 0.377 ± 0.14 | 0.192 ± 0.013 | 0.228 ± 0.023 | 0.535 ± 0.093 | 0.408 ± 0.011 | 0.345 ± 0.015
C[C@H](Cc1cc2c(c(C(N)=O)c1)N(CCCO)CC2)NCCOc1ccccc1OCC(F)(F)F [Silodosin] | 0.1773 ± 0.001 | 0.251 ± 0.0074 | 0.273 ± 0.0053 | 0.171 ± 0.019 | 0.158 ± 0.015 | 0.14 ± 0.0083 | 0.302 ± 0.092 | 0.474 ± 0.012 | 0.201 ± 0.02 | 0.206 ± 0.033 | 0.442 ± 0.056 | 0.407 ± 0.011 | 0.329 ± 0.018
COc1cc(NS(=O)(=O)c2ccc(N)cc2)ncn1 [Sulfamonomethoxine] | 0.222 ± 0.0061 | 0.259 ± 0.022 | 0.173 ± 0.0027 | 0.2 ± 0.0044 | 0.1141 ± 0.00026 | 0.1384 ± 0.0013 | 0.345 ± 0.061 | 0.413 ± 0.018 | 0.166 ± 0.026 | 0.19 ± 0.014 | 0.596 ± 0.092 | 0.422 ± 0.0097 | 0.331 ± 0.0088
CCCNC(=O)NS(=O)(=O)c1ccc(Cl)cc1 [Chlorpropamide] | 0.255 ± 0.0063 | 0.301 ± 0.007 | 0.25 ± 0.0077 | 0.23 ± 0.048 | 0.184 ± 0.008 | 0.141 ± 0.0057 | 0.392 ± 0.035 | 0.409 ± 0.057 | 0.234 ± 0.032 | 0.231 ± 0.0079 | 0.525 ± 0.065 | 0.396 ± 0.02 | 0.3521 ± 0.0031
COC(=O)Nc1nc2cc(C(=O)c3ccccc3)ccc2[nH]1 [Mebendazole] | 0.202 ± 0.005 | 0.245 ± 0.021 | 0.269 ± 0.0042 | 0.189 ± 0.011 | 0.168 ± 0.0043 | 0.159 ± 0.0019 | 0.306 ± 0.021 | 0.398 ± 0.078 | 0.206 ± 0.017 | 0.273 ± 0.053 | 0.588 ± 0.031 | 0.413 ± 0.0078 | 0.342 ± 0.017
COc1ccc(C(Cl)=C(c2ccc(OC)cc2)c2ccc(OC)cc2)cc1 [Chlorotrianisene] | 0.242 ± 0.0055 | 0.306 ± 0.018 | 0.2565 ± 0.0023 | 0.189 ± 0.013 | 0.208 ± 0.013 | 0.168 ± 0.049 | 0.281 ± 0.037 | 0.264 ± 0.019 | 0.232 ± 0.016 | 0.267 ± 0.0015 | 0.469 ± 0.025 | 0.443 ± 0.02 | 0.407 ± 0.019
